This passage reports INHIBITION results from ChEMBL document CHEMBL4513216, “Probing the Open Global Health Chemical Diversity Library for Multistage-Active Starting Points for Next-Generation Antimalarials” (ACS Infect Dis, 2020).

Out of some 68,000 compounds screened, about 2,700 (4%) showed an effect of 50% or more. This is one part of a sample in which strong results are shown more often than they occur.

In this experiment the test system is Plasmodium berghei. Description: Screen against P. berghei liver stage (PbLuc), transformed with Luciferase, at 2uM. Format: functional, HepG2. The conditions noted are these: tested at 2 uM.
Take `CS(=O)(=O)CCCC(=O)Nc1cc(-c2cccc(F)c2F)n[nH]1`: the INHIBITION came out at -5.98%. Turning to `O=C(NC1CCCC1)N1CC[C@H]2[C@H]1CCN2c1nncs1`, the INHIBITION is given as 49.25%.

Take `CC(=O)Nc1ccc(-n2cncn2)c(F)c1`: the INHIBITION is 8.5%. As for `Cn1ccc(C(=O)N2CCC(c3cc(CCO)n(C)n3)C2)n1` (stereo unspecified), the figure is -14.3%; as for `Cc1nc(C2CCCN(C(=O)c3cc(Cl)c4c(c3)OCO4)C2)no1` (stereo unspecified), 50.05%. As to `CC(C)C(=O)N1CCc2onc(C(=O)NCCN(C)C)c2C1`, the INHIBITION came to 11.37%. Regarding `CCOCC(=O)N1CCC(c2nccn2CC2CC2)CC1`, the INHIBITION is on record as -1.32%. On to `CCOC(=O)N1CC2(CCNCC2)c2cc(Cl)ccc21`, for which the INHIBITION stood at -12.43%.

`O=C(c1ccc(=O)[nH]c1)N1CCC(Oc2cccc(C(F)(F)F)c2)CC1`: the INHIBITION came out at 57.75%.

For the compound `Cn1ccnc1CN1CCOC(Cn2cccn2)C1` (stereo unspecified), the INHIBITION is 7.01%. The same measure for `O=C(C1CNCCO1)N1CCCC(c2ccccc2)(c2ccccc2)C1` (stereo unspecified): 42.2%; for `O=C(c1cscn1)N1CC[C@@H]2[C@@H]1CCN2c1ccccn1`: 36.03%; for `Cc1cc(CN2CCN(CC(O)c3ccc4c(c3)OCO4)CC2)no1` (stereo unspecified): -19.1%. As to `CCCS(=O)(=O)N1CCC2(CC1)CC(N1CCCC1)c1ccccc12` (stereo unspecified), the INHIBITION was -21.74%. For `Cc1noc(C)c1C(=O)N1CC[C@H]2C[C@@H](c3ccncn3)O[C@@H]2C1`, the INHIBITION was found to be 1.42%. Consider `CSCc1noc(Cn2ncn3cccc3c2=O)n1`, for which the INHIBITION was 46.15%. On to `Cc1c(CN2CCCC(O)C2)[nH]c2ccc(F)cc12` (stereo unspecified), for which the INHIBITION stood at -1.51%. On to `CCC[C@H]1CN(CCS(C)(=O)=O)C[C@@H]1NC(=O)Cn1cc(C)cn1`, for which the INHIBITION is given as 55.44%. `O=C(Cc1ccccc1Cl)N1CCN(CC(O)COCCO)CC1` (stereo unspecified): the INHIBITION amounted to -13.06%. Turning to `COCc1ccccc1C(=O)N1CCCC(n2nc(C)cc2C)C1` (stereo unspecified), the INHIBITION is recorded as 21.91%.

As for `Cc1oc(-c2nc(C#N)c(NC(C)C)o2)cc1S(=O)(=O)N1CCCCC1`, the INHIBITION is reported as 28.39%. As to `Cc1cccc(C2(CNC(=O)CCNS(C)(=O)=O)CCCC2)c1`, the INHIBITION came out at 3.9%. The same measure for `COc1ccc(CCC(C)Nc2cccc(SC)c2)cc1` (stereo unspecified): 2.5%. Regarding `O=C(CC1CC1)N[C@@H]1CN(Cc2ccco2)C[C@@H]2CCCO[C@@H]21`, the INHIBITION turned out to be 52.55%.

As to `CCC(C)NC(=O)c1cc(S(=O)(=O)N(C)C)c(C)s1` (stereo unspecified), the INHIBITION came to 25.9%. As for `Cc1cnccc1CN(C)Cc1c[nH]nc1-c1ccc(F)cc1F`, the figure is 51.39%; as for `CCN(C(=O)CNc1cc(C)c(F)cc1C(N)=O)C1CC1`, -31.4%; as for `Cc1nc(-c2ccccc2)sc1CNC1CCc2ncnn2C1` (stereo unspecified), -21.39%. `CC(C)CN1CCC(NC(C)c2ccccc2-n2cccn2)CC1` (stereo unspecified): the INHIBITION is recorded as 12.11%.

Take `O=C(c1cnccn1)N1C[C@@H]2CN(Cc3cccnc3)CCO[C@@H]2C1`: the INHIBITION was 0.54%. As for `COc1c(C)cnc(CNC(=O)CCOCc2ccccc2)c1C`, the figure is 65.76%. For the compound `Cc1ncoc1C(=O)N1CCc2[nH]nc(-c3ccc4c(c3)OCO4)c2C1`, the INHIBITION was -4.53%. Consider `Cc1ncc(CNCC2CCC(C(N)=O)CC2)n1-c1ccccc1` (stereo unspecified), for which the INHIBITION came out at 72.05%. For the compound `CN1CCN(C2COC3(CCN(Cc4ccc(F)cc4)CC3)C2)CC1` (stereo unspecified), the INHIBITION is -0.38%.

Take `Cc1cc(-c2ccccc2C(=O)O)nc(C2CCCCN2C)n1` (stereo unspecified): the INHIBITION amounted to 11.52%. As for `CC(=O)N1CCN(C(=O)NC(C)Cn2ccnc2)CC1` (stereo unspecified), the figure is 14.47%; as for `Cc1nnc(NC(=O)CN2CCc3nn(C)c(=O)cc3C2)s1`, 23.27%; as for `Cc1ccc(C2(O)CCN(C(=O)CCn3ccc(=O)[nH]c3=O)CC2)nc1`, -3.56%. Regarding `Cc1cccc(CN2CCC3(CCCN(C(=O)N4CCCC4)C3)C2=O)n1` (stereo unspecified), the INHIBITION is reported as -9.14%. The same measure for `NC(=O)C(Cc1ccccc1)NS(=O)(=O)Cc1ccccc1F` (stereo unspecified): 53.13%; for `Cn1cc(I)c(C(=O)NCCCn2cc(Br)cn2)n1`: -6.71%; for `Cn1cnc(S(=O)(=O)NCCN2CCCCCC2=O)c1Cl`: 3.86%. Consider `CC(C)c1nc(C2CCCN2Cc2nccn2CC(F)(F)F)no1` (stereo unspecified), for which the INHIBITION was -20.05%. As for `CCO[C@H]1CO[C@@]2(CCN(Cc3ccc4c(c3)OCO4)C2)C1`, the figure is -23.42%. The same measure for `CC(C)c1nnc2n1CCN(Cc1ncc(-c3ccccc3)o1)C2`: -58.75%; for `NCC1[C@H]2CN(Cc3ccccc3)C[C@@H]12` (stereo partly specified): 55.7%; for `CN1CCCC1c1cccc(Cc2ccc(F)cc2)n1` (stereo unspecified): 16.32%. Regarding `Cc1cc(NC(=O)CN2CCc3cnc(C)nc3C2)on1`, the INHIBITION was determined as 42.11%. Regarding `CCn1nc(C)c(CNCCn2cc(C)cn2)c1C`, the INHIBITION is on record as -0.98%.

Consider `CC(C1CC1)N(CC(=O)NCC(F)(F)F)C1CC1` (stereo unspecified), for which the INHIBITION came to 54.02%. On to `Cc1cc(C)c(CNC(=O)NC(C)c2ccc3c(c2)CCC3)c(=O)[nH]1` (stereo unspecified), for which the INHIBITION turned out to be 50.05%.

In the case of `O=S(=O)(Cc1ccc(F)c(Cl)c1)NC(CO)c1ccco1` (stereo unspecified), the INHIBITION is 26.62%. Consider `Cc1ccc(C2COCCN2C(=O)c2cccc(N(C)C)c2)o1` (stereo unspecified), for which the INHIBITION was 43.34%. On to `c1nc(N2CCCC2)ncc1CN1CCCC(CN2CCCCC2)C1` (stereo unspecified), for which the INHIBITION worked out at 52.45%. For the compound `COc1ccccc1C(C)(C)NC(=O)c1ccc(F)c(NC(C)=O)c1`, the INHIBITION was found to be 38.49%. As to `COc1ncc(CN(C)C(C)c2cccnc2)cn1` (stereo unspecified), the INHIBITION turned out to be 40.8%. Regarding `C[S+]([O-])CCNC(=O)Nc1cc(F)ccc1-n1cccn1` (stereo unspecified), the INHIBITION came out at 58.14%. Regarding `O=C(NC1CCC1)C1=NOC2(CCN(Cc3ccc(F)cc3)C2)C1` (stereo unspecified), the INHIBITION is reported as 34.13%. Take `COc1ccc(C2SCC(=O)Nc3ccsc32)cc1OC` (stereo unspecified): the INHIBITION is on record as 7.62%. As for `COc1ccnc(N2CCN(CC(=O)N3CCOCC3)CC2)n1`, the INHIBITION stood at -2.9%.

As for `COc1ccc(OC)c(C2CCN(C(=O)C3CCC(O)CC3)C2)c1` (stereo unspecified), the INHIBITION was 55.36%. Take `CN(CC(=O)Nc1cccnc1)CC1CCCN1c1cccnn1` (stereo unspecified): the INHIBITION was found to be 45.48%.

Consider `COCCNC(=O)Cn1c(-c2cccc(F)c2)nc(C)c(CCO)c1=O`, for which the INHIBITION is reported as -4.75%. The same measure for `CCNC(=O)CCC(=O)NC(C)Cc1ccccc1Br` (stereo unspecified): -3.87%; for `CNC(=O)[C@H]1C[C@H]2CN(C(=O)Nc3ccc(F)cc3)C[C@@H]1O2`: 56.15%. Regarding `Nc1nccc(NCc2cc3n(n2)CCCN(C(=O)C2CCC2)C3)n1`, the INHIBITION is 4.47%. In the case of `COCCN1CCO[C@H]2CN(C(=O)c3cccs3)C[C@H]21`, the INHIBITION worked out at 13.26%. As to `COCC(=O)N1CCO[C@H]2[C@H](OC)CC[C@@H]21`, the INHIBITION is on record as 7.86%.

As for `Cc1cc(C)n(CC(=O)N2C[C@H]3CC[C@@H](C2)N(CC2CCC2)C3)c(=O)n1`, the INHIBITION is 41.07%. `CCc1nnc2n1CCN(C(=O)c1cc3ccc(C)cc3[nH]1)C2`: the INHIBITION was 58.05%.

On to `CC(CO)NS(=O)(=O)c1cccc(C(C)C)c1` (stereo unspecified), for which the INHIBITION was 60.13%. With `Cc1nc2cc(O)nn2c(C)c1CCC(=O)NCc1cc(Br)cs1`, the INHIBITION was 15.28%.

For `Cc1cccc(O[C@H]2COCCN(Cc3sc(C)nc3C)C2)n1`, the INHIBITION is given as 17.64%.

As for `c1coc(CN2CCn3c(CN4CCOCC4)nnc3C2)c1`, the INHIBITION was 8.99%. For the compound `Cc1nc(CNC(=O)NC2CCCN(c3ncccn3)C2)cs1` (stereo unspecified), the INHIBITION is listed as 30.96%.

With `Cn1nc2c(cc1=O)CN(Cc1nc(C(C)(C)C)no1)CC2`, the INHIBITION is reported as 12.91%. `Cc1ncc2c(n1)CN(CC(=O)Nc1cccnc1)CC2`: the INHIBITION is given as 51.94%. The same measure for `COc1ccccc1CC(=O)N1CCC(NCc2c[nH]nc2C)CC1`: -14.17%; for `CNC(=O)Cc1ccc(NC(=O)NCc2ncc(C)s2)cc1`: 38.67%.

Turning to `COc1ccccc1C(NCc1ccc(SC)cc1)c1nccn1C` (stereo unspecified), the INHIBITION was 16.26%. `COc1cc(F)c(S(=O)(=O)N2CCN(C)Cc3ccccc32)cc1OC`: the INHIBITION was -50.8%.

On to `CCn1c(CN(C)C)nnc1C1CCN(Cc2ccc(Cl)cc2F)CC1`, for which the INHIBITION is -12.75%. For `COc1c(C2CCCN2Cc2nccn2C)c(C)nn1C` (stereo unspecified), the INHIBITION was found to be 56.47%. The same measure for `CN(C)Cc1nnc(C2CCCN(Cc3ccc(Cl)s3)C2)n1C` (stereo unspecified): 7.64%; for `CCn1cc(CN2C[C@@H]3CC[C@H]2CN(C(=O)c2ccncc2)C3)cn1`: -23.16%; for `O=C([C@@H]1C[C@@H]2CCN(CCc3ccccc3)C[C@H]2O1)N1CCCC1`: 14.94%.

`Cc1ccc(C(C)NC(=O)Cc2c(C)nc3c(c2C)c(=O)[nH]n3C)o1` (stereo unspecified): the INHIBITION is on record as -30.5%. Turning to `CC/C=C(/C)C(=O)NS(=O)(=O)c1ccc(C#N)cc1C(F)(F)F`, the INHIBITION is recorded as 6.08%. Regarding `Cc1nc(C)n(CC2CCCCN2CC(=O)Nc2c(C)n[nH]c2C)n1` (stereo unspecified), the INHIBITION is -91.52%. `N#Cc1c(N2CCCN(C3CCOCC3)CC2)nc2ccccn12`: the INHIBITION amounted to 14.2%. The same measure for `Cc1noc(C)c1CNS(=O)(=O)N(C)Cc1ccccc1Br`: -45.67%. As to `O=C(N[C@@H]1CCN(c2nc3ccccc3o2)C[C@H]1O)c1cnccn1`, the INHIBITION amounted to 26.3%.

In the case of `COc1ccc(Cl)cc1CS(=O)(=O)Cc1nc(C2CC2)no1`, the INHIBITION is reported as 7.46%. Take `Cn1c(=O)n(C)c2cc(C3SCC(=O)Nc4ccsc43)ccc21` (stereo unspecified): the INHIBITION came to 74.91%. The same measure for `CCCC1C=CCN1C(=O)c1cc(COc2ccc3c(c2)OCO3)[nH]n1` (stereo unspecified): 5.15%.

For the compound `COc1c(C2CCCN2C(=O)c2cnc[nH]2)c(C)nn1C` (stereo unspecified), the INHIBITION is recorded as -7.41%. As to `CN(c1ncc(S(N)(=O)=O)s1)C1CCC1`, the INHIBITION is listed as 27.17%. In the case of `CCC(C)NC(=O)Nc1cccc(OCCCC#N)c1` (stereo unspecified), the INHIBITION is reported as 12.39%. Regarding `CNC(=O)c1csc(-c2ccoc2)n1`, the INHIBITION stood at 52.3%.

Consider `COc1ccc(Cl)cc1CS(=O)(=O)CC(=O)N(C)Cc1ccccc1F`, for which the INHIBITION was determined as 51.94%. On to `COCCN1C[C@H]2CCN(C(C)=O)CC[C@H]2S1(=O)=O`, for which the INHIBITION was 43.05%.
